Holding throughout (assay): NCI-60 one-dose screen, 48 h (100 = growth as untreated, 0 = no growth, -100 = all killed)
Common to all, as to conditions: 10 µM

Test [1] relates to NCI-H23 lung.
Test [2] concerns NCI-H226 lung.
Test [3] deals with NCI-H322M lung.
In test [4] the test system is HOP-62 NSCLC.
In test [5] the test system is NCI-H460 lung.
For test [6], the system named is NCI-H522 lung.
Test [7] has as its system A549/ATCC NSCLC.
Test [8] relates to 786-0 renal.
Test [9] concerns COLO 205 colon.
The subject of test [10] is DU-145 prostate.
In test [11] the test system is K-562 leukemia.
Test [12] deals with MALME-3M melanoma.
The subject of test [13] is MDA-MB-231 breast.
In test [14] the test system is RXF 393 renal.
The test system of test [15] is SF-268 CNS.
Test [16] relates to SF-295 CNS.
Test [17] deals with SF-539 CNS.
The test system of test [18] is UACC-257 melanoma.
Test [19] deals with HCT-15 colon.
Test [20] has as its system M14 melanoma.

Compounds without any hit were thinned out: in the full panel of roughly 83,000, 20% have a hit.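 How to read the values: 0–100, growth inhibition (40 = 60% inhibited); 0, no net growth; -100 to 0, cell death (-40 = 40% of starting cells died; -100 = all dead).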 A number with no mark means an inactive call. The source made the active and inactive calls. How the source made its calls: active means growth percent below 10; inactive means the rest.

Consider `CCC(=O)N1C/C(=C/c2ccc(Cl)cc2)C(=O)/C(=C/c2ccc(Cl)cc2)C1`, for which the growth in test [1] was -25.6% (active); in test [2] it was -53.9% (active); in test [3], -16.6% (active); in test [4], -53% (active); in [5] it was -13.8% (active); in test [6], -58.7% (active). For the same compound, the growth is -26.7% (active) in test [7]; -69% (active) in test [8]; -76.5% (active) in test [9]; -41.6% (active) in test [10]; 1.74% (active) in [11]; -66.2% (active) in [12]. The growth is -22% (active) in [13]; -94% (active) in test [14]; -30.4% (active) in test [15]; -35.8% (active) in test [16]; -64.7% (active) in test [17]; -40.3% (active) in test [18]. Besides, the growth in test [19] was 0.422% (active).

For the compound `COc1ccc(-c2nc3ncccn3c2-c2nnc(-c3ccc(F)cc3)o2)cc1`, the growth in test [1] is 98.2%; in test [2], 96.7%; in [3] it was 101%; in test [4], 106%; in [5], 101%; in [6] it was 106%. Further, the growth in [7] was 104%; in test [8], 101%; in test [9], 113%; in test [10], 106%; in test [11] it was 87.7%; in [12], 122%. In addition, the growth in test [13] is 88.9%; in test [14], 111%; in [16], 97.1%; in test [17], 94.5%; in [18], 105%; in [20], 110%. For the same compound, in test [19], the growth was 93.8%.

As to `Clc1ccc2c(NCCCNc3nccc(Nc4ccc(Br)cc4)n3)ccnc2c1`, the growth in test [1] was 46.8%; in test [2], 90.1%; in test [3], -19.9% (active); in test [4] it was 1.45% (active); in [5] it was -45.9% (active); in [6] it was -83.2% (active). The growth is -71.7% (active) in test [7]; -98.9% (active) in [8]; -84.3% (active) in test [9]; 9.83% (active) in test [10]; -68.8% (active) in test [11]; -83.8% (active) in test [12]. Besides, the growth in [13] is -90% (active); in test [14], -92.7% (active); in [15] it was -84.3% (active); in [16], -84.9% (active); in test [17], -93.1% (active); in test [20], -83.6% (active). Also, the growth in test [19] was -65.8% (active).

As to `Cc1ccc(Nc2cc(C)nc(NCCCNc3ccnc4cc(Cl)ccc34)n2)cc1`, the growth in test [1] is 17.6%; in test [2], 48.5%; in test [3], -31.8% (active); in [4], -12.4% (active); in test [5] it was -45.4% (active); in [6], -83.5% (active). The growth in [7] is -69.3% (active); in [8], -100% (active); in test [9] it was -88.2% (active); in [10], -17.8% (active); in test [11] it was -55% (active); in test [12] it was -80.5% (active). The growth in [13] is -92.4% (active); in test [14], -92.1% (active); in test [15], -85% (active); in [16], -85.6% (active); in test [17] it was -96.9% (active); in test [20], -86% (active). Moreover, in [19], the growth is -71.7% (active).

For `CN(C)CCNC(=O)c1cccn2c(=O)c3cc4ccccc4cc3nc12`, the growth in test [1] is -3.24% (active); in [2] it was -16% (active); in [3], 3.8% (active); in [4] it was -26.8% (active); in [5], -31.7% (active); in test [6], -88.5% (active). In addition, the growth was -27.1% (active) in test [7]; -31.3% (active) in [8]; -15.2% (active) in test [9]; -3.1% (active) in test [10]; 4.58% (active) in [11]; -45.2% (active) in [12]. Besides, the growth in test [13] was 22%; in [14], -89.5% (active); in test [15], -14.9% (active); in test [16], -19.7% (active); in test [17], 1.59% (active); in [20], -63.7% (active). The growth in test [19] is 12.7%.

Consider `CCCCCCCCN(CCCCCCCC)CCCCCCCCCN1CCCc2cc(OC)ccc21`, for which the growth in test [1] is 63.4%; in [2], 89.7%; in test [3], 95.5%; in test [4] it was 85%; in test [5], 102%; in [6] it was 79.4%. Also, the growth in test [7] was 97.2%; in [8], 98.3%; in test [9], 87.8%; in test [10], 105%; in [11], 80.4%; in test [12], 104%. Moreover, the growth in [13] was 89.9%; in [15], 99.9%; in test [16], 88.5%; in test [17], 104%; in test [18], 106%; in [20] it was 93.8%. In addition, in test [19], the growth was 89.3%.

On to `CN(C)CCN1C(=O)c2cccc3cc(N)cc(c23)C1=O`, for which the growth in test [1] was 31.5%; in test [2] it was -30.3% (active); in [3] it was 29.4%; in test [4] it was 34%; in [5], 0.597% (active); in [6] it was -28.3% (active). The growth is 12% in test [7]; 25.7% in [8]; 26.2% in test [9]; 4.45% (active) in test [10]; 3.5% (active) in test [11]; 17.4% in [12]. Moreover, the growth is 57% in test [13]; 18.3% in test [14]; 37.8% in test [15]; 21.1% in test [16]; 33.4% in test [17]; 5.64% (active) in test [18]. For the same compound, the growth in test [19] is 11.8%.

Turning to `CCN(CC)CCCC(C)Nc1ccc2ccc(Cl)cc2n1` (stereo unspecified), the growth in test [1] is 98.5%; in test [2], 93.1%; in test [3], 102%; in test [4], 86.9%; in test [5], 102%; in [6], 92%. Further, the growth in [7] was 98.3%; in test [8] it was 93.8%; in test [9], 95.7%; in test [10], 114%; in [11], 95.6%; in test [12] it was 115%. For the same compound, the growth in test [13] is 90.3%; in test [15], 96.8%; in [16], 95.3%; in test [17], 101%; in test [20], 103%; in [19], 102%.
